Screens (PubChem BioAssay)
A549 tox – Nrf2 qHTS screen for inhibitors: counterscreen for cytotoxicity. A549 ARE-Fluc cells, CellTiter-Fluor viability, 18-24 h. 0.16% of 390,000 active. Potency, µM (titrated, usually from 46 µM), most hits filed as inhibitors
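A549 ARE_Fluc cells in 5% FBS OPTI-MEM were exposed to compounds in concentration-response for 18-24 h at 37 deg C. Viability was read by CellTiter-Fluor fluorescence (Ex 405/Em 525) after 30 min, before the luciferase read.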
S2 tox – Viability Counterscreen for Primary qHTS for Inhibitors of ATXN expression; AID 651635, 2014; S2 cells (HEK-293 line with an ATXN2-luciferase reporter) viability, CellTiter-Fluor protease fluorescence, 24 h; Potency, µM (titrated, usually from 56.7 µM), actives largely listed as cytotoxic; 0.49% of 400,000 active; also: nearly all actives have a fitted effect of over 40% in size
Nrf2 block – Nrf2 qHTS screen for inhibitors; A549 ARE-Fluc reporter, luciferase luminescence, 18-24 h; Potency, µM (top dose mostly 46 µM), actives largely listed as inhibitors; 2.1% of 360,000 active; also: nearly all actives have a fitted effect of over 60% in size
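A549 ARE_Fluc cells, 5000/well, 5% FBS OPTI-MEM; compounds in dose-response, 18-24 h at 37 °C/5% CO2; CellTiter-Fluor viability read (Ex 405/Em 525), then BugLite luciferase luminescence = Nrf2 activity.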
ATXN2 expr inh – Primary qHTS for Inhibitors of ATXN expression | HEK-293 ATXN2-luciferase reporter, luminescence, 24 h | Potency, µM (series often up to 57 µM), usual class: inhibitors | 0.72% of 360,000 active | AID 1745845, 2022; also: nearly all actives have a fitted effect of over 55% in size
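qHTS (up to 57 uM final) was run with 24 h compound exposure of reporter cells at 37 °C. Each well was multiplexed: SteadyGlo luminescence measured ATXN2-luciferase expression after a fluorogenic Gly-Phe-AFC viability readout (25 uM final).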
TGFb inhibitor – qHTS for Inhibitors of TGF-b; AID 588855, 2011; 1.2% of 410,000 active; Potency, µM (series often up to 46.1 µM), most hits filed as inhibitors; HepG2 CAGA-GFP TGF-b/SMAD3 reporter, GFP fluorescence, 18 h; TGF-beta stimulated, 500 pg/mL final; also: nearly all actives have a fitted effect of over 65% in size
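HEPG2 CAGA-GFP reporter cells (1000/well, DMEM with 1% FBS) received compounds, then recombinant TGF-beta at 500 pg/mL final for 18 hours at 37 degrees C. Per-cell GFP summed per well was normalised to unstimulated and stimulated DMSO controls before curve fitting.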
HepG2 viability – qHTS for Inhibitors of TGF-b: Cytotox Counterscreen; Potency, µM (doses to about 46.1 µM), actives largely listed as cytotoxic; 0.76% of 410,000 active; HepG2 CAGA-GFP viability, ATP luminescence, 18 h
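HepG2 CAGA-GFP cells (1000/well, DMEM with 1% FBS) received compound, then TGF-beta at 500 pg/mL final, and were incubated 18 hours at 37 degrees C. Viability was read by CellTiter-Glo luminescence. Media-only wells were set as complete cell-killing and DMSO as no toxicity.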
Of the large screens only hits and unclear results are named; the others gave an inactive call. Most compounds without a hit are left out; they make up all but 3.8% or so of the library. Calls follow the shape of the dose curve; as a rule, active = well fitted curve in the direction sought with a large enough effect; inconclusive = small, poorly fitted or top-dose-only effect, or another doubt; inactive = no such curve, though single readings can be large; an effect the other way counts as inactive or inconclusive.

CCNc1ccc2noc3c2c1C(=O)c1ccccc1-3	A549 tox inconclusive, S2 tox inconclusive, Nrf2 block 20.6µM
CCC(=O)N(CCC(c1ccccc1)c1ccco1)Cc1cccs1 (stereo not given)	TGFb inhibitor inconclusive
CC(CC(=O)Nc1cccc(S(=O)(=O)N2CCCCC2)c1)c1ccccc1 (stereo not given)	A549 tox inconclusive, Nrf2 block 13µM
Oc1[nH]c2ccc(Br)cc2c1N=NC(=S)Nc1ccc(F)cc1	S2 tox inconclusive, Nrf2 block inconclusive, TGFb inhibitor 10µM
COc1cc(OC)c(Nc2cc(C)nc3ncnn23)cc1Cl	none
COc1ccc(-n2ncc3c2CC(C)(C)CC3NC(=O)c2cnc(C)cn2)cc1 (stereo not given)	none
Cn1cccc1/C=N\NC(=O)C1COc2ccc(C(C)(C)C)cc2O1 (stereo not given)	none (no result: ATXN2 expr inh)
CN1CCN(c2nc3c(c(=O)n(C)c(=O)n3C)n2Cc2cccc3ccccc23)CC1	none
O=C(O)CC1(CC(=O)Nc2ccc(F)c(Cl)c2)CCCCC1	none
COc1cc(NC(=O)C(c2ccccc2)c2ccccc2)c(C(=O)O)cc1OC	none (no result: ATXN2 expr inh)
NS(=O)(=O)c1ccc(N=Nc2c(-c3ccccc3)[nH]n(-c3nc(-c4ccccc4)cs3)c2=O)cc1	A549 tox inconclusive, Nrf2 block 4.6µM, ATXN2 expr inh inconclusive
Cc1cc(C)c(C(CC(=O)c2cccs2)C(C#N)C#N)c(C)c1 (stereo not given)	ATXN2 expr inh inconclusive, TGFb inhibitor 17.8µM, HepG2 viability 12.6µM (no result: S2 tox)
COC(=O)c1c(C(=O)OC)c(-c2ccc(Cl)c(Cl)c2)n2c1CCC2	Nrf2 block 18.4µM
O=C(Cc1ccc(F)cc1)NCCc1csc(-c2cccc(F)c2)n1	none (no result: Nrf2 block)
Cc1nnc(Sc2cc(NCCO)c([N+](=O)[O-])c3nonc23)s1	A549 tox 25.9µM, Nrf2 block inconclusive, TGFb inhibitor inconclusive (no result: S2 tox)
O=C(CCl)N1c2ccccc2SCC1c1ccccc1 (stereo not given)	A549 tox inconclusive, S2 tox 20µM, Nrf2 block 26µM, ATXN2 expr inh inconclusive, TGFb inhibitor inconclusive
CC(C)CC1NC(=S)N(Cc2ccccc2)C1=O (stereo not given)	S2 tox inconclusive, TGFb inhibitor 5µM (no result: ATXN2 expr inh)
COc1ccc(-c2cc(C(=O)NCc3ccco3)c3ccccc3n2)cc1OC	HepG2 viability 0.5µM
O=C1/C(=N\S(=O)(=O)c2cccs2)C([n+]2cccc(Cc3ccccc3)c2)=C([O-])c2ccccc21	A549 tox inconclusive, S2 tox inconclusive, Nrf2 block inconclusive, ATXN2 expr inh inconclusive, TGFb inhibitor inconclusive, HepG2 viability 2.8µM
Cc1ccc(F)cc1C(=O)N1CCCCC1c1cc(C(=O)Nc2ccc(F)c(Cl)c2)no1 (stereo not given)	S2 tox inconclusive (no result: A549 tox, Nrf2 block)
COc1ccc(NC(=O)C2CCCN(C(=O)c3cnn(-c4ccc(F)cc4)c3-n3cccc3)C2)cc1 (stereo not given)	S2 tox inconclusive, Nrf2 block inconclusive
C[C@@H]1COC(=O)[C@H](Cc2ccc(F)cc2)CC/C=C/C[C@@H](CC(=O)N[C@@H](CO)Cc2ccccc2)C(=O)N1	none
Cc1ccc(NC(=O)CSc2nc3ccccc3c(=O)n2CCC(=O)NC2CCCCC2)cc1C	none (no result: Nrf2 block)
Cn1c(COc2ccccc2)nnc1SCc1nc2ccccc2[nH]1	Nrf2 block inconclusive, TGFb inhibitor inconclusive
Cc1nc2ccccc2c(=O)n1CCc1ccccc1	Nrf2 block inconclusive
Cc1nn(Cc2ccc(C(=O)Nc3ccccc3C(F)(F)F)o2)c(C)c1Br	Nrf2 block inconclusive, TGFb inhibitor inconclusive (no result: S2 tox, ATXN2 expr inh)
O=C1NC(Cc2ccc(O)cc2)c2nc3ccc(F)cc3c(=O)n2-c2cc3ccccc3cc21 (stereo not given)	S2 tox 14.1µM, ATXN2 expr inh inconclusive, TGFb inhibitor inconclusive (no result: A549 tox, Nrf2 block)
CCC(=O)N1c2ccc(S(=O)(=O)NCCc3ccccc3)cc2CC1C (stereo not given)	Nrf2 block 23µM
CC(C)C[C@H]1CN([C@@H](CC(C)C)CN2CCCC2CN2C(=S)NC[C@@H]2Cc2ccc(O)cc2)C(=S)N1CC1CCCCC1 (stereo not given in full)	Nrf2 block inconclusive, TGFb inhibitor inconclusive
Cc1cc(C)c2sc(N(CCN(C)C)C(=O)c3c(F)cccc3F)nc2c1	TGFb inhibitor inconclusive
CCC(C)C(=O)Nc1nc(C)c(-c2csc(Nc3ccc(Cl)cc3)n2)s1 (stereo not given)	A549 tox inconclusive, Nrf2 block 16.4µM, TGFb inhibitor inconclusive
CS(=O)(=O)c1ccc(C(=O)OCC(=O)NCc2cccs2)cc1[N+](=O)[O-]	A549 tox inconclusive, S2 tox inconclusive, Nrf2 block inconclusive, ATXN2 expr inh inconclusive, TGFb inhibitor 11.2µM
